The values that follow come from PubChem BioAssay AID2537 (National Center for Advancing Translational Sciences (NCATS), 2010).

Results filed as inconclusive are left out. Calls of active or inactive are those of the source. Calls follow the shape of the dose curve; as a rule, active = well fitted inhibition curve with a large enough effect; inconclusive = small, poorly fitted or top-dose-only effect; inactive = no such curve, though single readings can be large or run the other way.

Sequence of Polyunsaturated fatty acid lipoxygenase ALOX15B (Homo sapiens) (O15296 whole entry, looked up): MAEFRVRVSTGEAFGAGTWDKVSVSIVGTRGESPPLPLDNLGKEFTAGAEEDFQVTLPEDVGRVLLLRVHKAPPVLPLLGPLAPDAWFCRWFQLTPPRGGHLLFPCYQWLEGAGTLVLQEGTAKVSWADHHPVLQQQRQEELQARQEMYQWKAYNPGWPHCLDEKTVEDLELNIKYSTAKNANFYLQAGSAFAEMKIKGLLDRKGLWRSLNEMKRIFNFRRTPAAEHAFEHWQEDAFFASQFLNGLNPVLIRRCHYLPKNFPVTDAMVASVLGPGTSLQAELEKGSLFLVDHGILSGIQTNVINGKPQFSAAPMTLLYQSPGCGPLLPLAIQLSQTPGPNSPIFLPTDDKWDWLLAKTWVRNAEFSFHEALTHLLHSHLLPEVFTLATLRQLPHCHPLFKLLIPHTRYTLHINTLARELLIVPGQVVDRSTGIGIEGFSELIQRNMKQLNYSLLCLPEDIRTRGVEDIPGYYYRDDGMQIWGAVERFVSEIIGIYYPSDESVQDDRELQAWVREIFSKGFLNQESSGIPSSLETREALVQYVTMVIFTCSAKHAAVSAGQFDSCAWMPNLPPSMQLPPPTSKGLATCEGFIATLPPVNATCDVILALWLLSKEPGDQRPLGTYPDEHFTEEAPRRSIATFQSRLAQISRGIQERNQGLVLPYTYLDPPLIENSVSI

The target in this assay is Polyunsaturated fatty acid lipoxygenase ALOX15B (Homo sapiens) (UniProt O15296). Kind of assay: Confirmation qHTS Assay for Inhibitors of 15-hLO-2 (15-human lipoxygenase 2). Particulars: purified 15hLO-2, xylenol orange hydroperoxide absorbance; series mostly up to 57.1 µM; activity change, negative = inhibition: at the top concentration. As for the experimental part:
Human lipoxygenase 15hLO-2 is a member of the closely related lipoxygenase family of enzymes which catalyze the site-specific oxidation of arachidonic acid to various hormone precursor molecules and as such is a candidate for drug development in a variety of disease areas, such as cancer and inflammation. Inhibition of 15hLO-2 activity was screened by utilizing arachidonic acid as a substrate. The extent of hydroperoxide product formation was measured by a secondary chromogenic reaction in which xylenol orange (XO, Sigma-Aldrich, cat. number 39,818-7) reacts with the ferric ions produced from the reaction between the hydroperoxide and ferrous ions. The Fe(III)-XO complex is characterized with red-shifted absorbance at 560 nm. A purified preparation of human 15hLO-2 was supplied by Professor Ted Holman, University of California, Santa Cruz. NIH Molecular Libraries Screening Centers Network [MLSCN] NIH Chemical Genomics Center [NCGC] MLSCN Grant: MH081283-01A1 PI Name: Holman, T.R., University of California, Santa Cruz
Assay Protocol: Buffer: 25 mM Hepes pH 7.5, 0.01% Triton X-100. Reagents/Controls: Buffer in columns 3 and 4 as negative control (no enzyme). Substrate solution: 45 uM arachidonic acid (Sigma-Aldrich, St. Louis, MO) final concentration dispensed throughout the plate. Enzyme: 50 nM 15hLO-2 final concentration in columns 1, 2, 5-48. Column 1 is neutral (100% activity). Column 2 contained pin-transferred titration of NDGA (nordihidroguaiaretic acid, Sigma-Aldrich, N 5023, top concentration 10 mM in DMSO, then 1:2 dilution in duplicate). (Dilution factor: 23 nL into 4 uL.) Chromogenic detection reagent (divalent iron/xylenol orange, Fe-XO): 200 uM xylenol orange plus 300 uM ferrous ammonium sulfate prepared freshly in 50 mM sulfuric acid. Assay Steps: Three uL of enzyme were dispensed to 1536-well Greiner black clear bottom plates. Compounds and controls (23 nL) were transferred via Kalypsys PinTool. The plates were incubated for 15 min at room temperature, and then 1 uL of substrate solution was added to start the reaction. After room temperature incubation for 90 minutes, 4 uL of Fe-XO solution was added to each well followed by a short spin (1000 rpm, 15 sec) and the plates were then incubated for 30 min. The absorbance at 405 and 573 nm were measured using ViewLux (Perkin-Elmer) High-throughput CCD imager and absorbance protocol settings. The 573-to-405 absorbance ratio was used to compute reaction progress.
In general terms: In qHTS, concentration-response curves come from the screen itself.
Turning to `Cc1csc(-c2coc3cc(O)cc(C)c3c2=O)n1`, the “activity change, negative = inhibition” value was -3.97% (inactive).
On the same count and under the same terms, then `Cc1cc(Nc2nnnn2-c2ccccc2)n(-c2ccc(Cl)cc2)n1`, with -4.85% (inactive).
Still for that read-out and setting: the result for `O=C(Cc1cc(=O)[nH][nH]1)N/N=C/C=C/c1ccccc1` reads 14.5% (inactive); that for `Cc1ccc(OCC(=O)Nc2ccc(N3CCCC3)cc2)cc1C`, 3.37% (inactive); that for `Cc1cccc(NC(=O)CSC(N)=O)c1C`, -20.6% (inactive).
As to `O=C(Nc1cccc(F)c1)N1CCCC2(CCN(C(=O)c3ccco3)CC2)C1`, the “activity change, negative = inhibition” value is -1.77% (inactive).
On the same count and under the same terms, the result for `CCOC(=O)c1c(NC(=O)CN2CCOCC2)sc2c1CCCC2` reads -3.97% (inactive); that for `Oc1ccc2ccccc2c1CNc1cnc2ccccc2c1`, -10.2% (inactive).
For `O=C(CC1C(=O)N(c2ccc(Cl)cc2)C(=S)N1CCc1ccncc1)Nc1ccc(F)cc1` (stereo not given), the “activity change, negative = inhibition” value is 5.96% (inactive).
`COc1ccccc1-n1c(SCC(=O)Nc2ccc(C)cc2)nc(O)cc1=O`: the “activity change, negative = inhibition” value is 0.145% (inactive).
As to `CN(C)CCC(=O)c1ccc(Cl)cc1`, the “activity change, negative = inhibition” value is -28.3% (inactive).
In the case of `c1csc(C2Nc3cccc4cccc(c34)N2)c1`, the Potency is 12.6 µM (active).
For `COc1ccc(NC(=O)CSc2nc(O)cc(=O)n2-c2ccccc2OC)cc1`, the “activity change, negative = inhibition” value is -4.58% (inactive).
For the compound `OC1(c2cccc(C(F)(F)F)c2)CCN(c2ncnc3c2[nH]c2ccc(F)cc23)CC1`, the “activity change, negative = inhibition” value is -11.8% (inactive).
Take `Clc1ccc(NNc2ccnc3cc(Cl)ccc23)cc1`: the “activity change, negative = inhibition” value was -13.6% (inactive).
Still for that read-out and setting: the result for `CCOc1ccc(NS(=O)(=O)c2ccc3[nH]cc(C(=O)N(CC)CC)c(=O)c3c2)cc1` reads -2.5% (inactive); that for `Cc1ccc(C)c(NC(=S)NNC(=O)c2csc3c2CCC(C)C3)c1` (stereo not given), -44.7% (inactive).
For the compound `CC1=CC(C)(C)Nc2ccc(OC(=O)CN3C(=O)c4cccc5cccc(c45)C3=O)cc21`, the Potency was 12.6 µM (active).
On to `CCOc1cc(-c2cc(-c3ccc(N)cc3)nc(N)c2C#N)ccc1O`, for which the “activity change, negative = inhibition” value is -14.9% (inactive).
Regarding `Cc1ccc(-c2ccc(/C=C3\C(=O)ON=C3c3ccccc3)o2)c([N+](=O)[O-])c1`, the Potency was 3.16 µM (active).
On to `O=C(Nc1nc2n(n1)C(c1ccccc1)CC(c1ccc(Cl)cc1)N2)c1ccco1` (stereo not given), for which the “activity change, negative = inhibition” value is 20.6% (inactive).
The same measure, in the same setting: the result for `CC(=O)NCCNc1ncncc1-c1ccc(N(C)C)cc1` reads -18.4% (inactive); that for `COC(=O)c1ccc(C(=S)N2CCOCC2)cc1`, -23.2% (inactive).
On the same count and under the same terms, the result for `N=c1c(C(=O)NC2CCCC2)cc2c(=O)n3ccccc3nc2n1C1CCCC1` reads -11.1% (inactive).
Take `CC1=NOC(=O)/C1=C\c1ccc(-c2cccc(Cl)c2)o1`: the Potency was 4.47 µM (active).
As for `CN(C)/C=C/C(=O)c1ccc(Cl)cc1`, the “activity change, negative = inhibition” value is -5.09% (inactive).
As to `O=C(c1ccncc1)N1CCC2(CCCN(Cc3nccs3)C2)CC1`, the “activity change, negative = inhibition” value is 2.02% (inactive).
Still for that read-out and setting: then `COc1ccccc1CNc1ncncc1-c1ccoc1`, with -18.2% (inactive); and `O=c1c(-c2ccc3c(c2)OCCO3)coc2cc(O)cc(O)c12`, with -10.2% (inactive).
The same measure, in the same setting: the result for `COCCSc1ccccc1C(=O)NCc1ccco1` reads -8.59% (inactive); that for `COc1ccc(OC)c(NC(=O)NC2(C(F)(F)F)Oc3ccccc3O2)c1`, -24.4% (inactive).
Turning to `Cc1noc(C)c1-c1nc(N(C)Cc2ccco2)c2ccccc2n1`, the “activity change, negative = inhibition” value was -11% (inactive).
For `NC(=O)c1cccc2c3c([nH]c12)CCCC3`, the “activity change, negative = inhibition” value was -5.98% (inactive).
The same measure, in the same setting: the result for `CN1CCN(C(c2cccnc2)c2ccc3cccnc3c2O)CC1` (stereo not given) reads 0.164% (inactive).
Still for that read-out and setting: then `CCCCn1c(Cc2ccccc2)n[nH]c1=S`, with -28.7% (inactive); and `COc1cccc(-c2nc(NC3CCNCC3)c3ccccc3n2)c1`, with 11.1% (inactive).
In the case of `Nc1cc(-c2ccncc2)c[nH]c1=O`, the “activity change, negative = inhibition” value is -15.4% (inactive).
On the same count and under the same terms, the result for `COc1ccc(C(C[N+](=O)[O-])c2c(-c3ccccc3)cc3ccccn23)c(OC)c1` (stereo not given) reads -11% (inactive).
For `Cc1ccc(SCCNC(=S)Nc2ccc(C)c(C)c2)cc1`, the Potency is 25.1 µM (active).
For `COc1cccc(-c2nccc(NCc3ccccc3OC)n2)c1`, the “activity change, negative = inhibition” value was -34.6% (inactive).
